TGFb inhibitor: blocks TGF-b signaling | HepG2 CAGA-GFP TGF-b/SMAD3 reporter, GFP fluorescence, 18 h; TGF-beta stimulated, 500 pg/mL final | Potency, µM (titrated, usually from 46.1 µM), for the others: at the top dose activity, negative = inhibition, hits mostly inhibitors | AID 588855 | 1.2% of 410,000 active; further: on the % scale 0 is the no-effect control and ±100 the full control effect; nearly all actives have a fitted effect of over 65% in size
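Inhibition was scored as loss of TGF-beta-induced (500 pg/mL final, 18 hours, 37 degrees C) GFP in HEPG2 cells carrying a CAGA-GFP reporter, in DMEM with 1% FBS. Well GFP was summed per cell; Activity was normalised to unstimulated and stimulated DMSO wells, then concentration-response fitting.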
S2 tox: cell viability loss in ATXN counter-screen; 0.49% of 400,000 active; Potency, µM (titrated, usually from 56.7 µM), actives largely listed as cytotoxic; S2 cells (HEK-293 line with an ATXN2-luciferase reporter) viability, CellTiter-Fluor protease fluorescence, 24 h; AID 651635; further: nearly all actives have a fitted effect of over 40% in size
Nrf2 inh: Nrf2 pathway inhibition; 2.1% of 360,000 active; Potency, µM (highest dose often 46 µM), for the others: at the top dose activity change, negative = inhibition, hits mostly inhibitors; A549 ARE-Fluc reporter, luciferase luminescence, 18-24 h; AID 504444; further: on the % scale 0 is the no-effect control and ±100 the full control effect; nearly all actives have a fitted effect of over 60% in size
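Quantitative HTS in A549 cells stably bearing an antioxidant response element-firefly luciferase construct. Inhibition of Nrf2-driven transcription was scored by luminescence after 18-24 h of compound exposure at 37 °C.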
ATXN2 expr inh: inhibitors of ATXN2 expression; Potency, µM (doses to about 57 µM), for the others: top-dose activity change, negative = inhibition, hits mostly inhibitors; AID 1745845; HEK-293 ATXN2-luciferase reporter, luminescence, 24 h; 0.72% of 360,000 active; further: on the % scale 0 is the no-effect control and ±100 the full control effect; nearly all actives have a fitted effect of over 55% in size
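qHTS (up to 57 uM final) was run with 24 h compound exposure of reporter cells at 37 °C. Each well was multiplexed: SteadyGlo luminescence measured ATXN2-luciferase expression after a fluorogenic Gly-Phe-AFC viability readout (25 uM final).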
A549 viability: counter-screen for Nrf2 inhibitors: cytotoxicity in A549 cells; A549 ARE-Fluc cells, CellTiter-Fluor viability, 18-24 h; Potency, µM (series often up to 46 µM), inactives show at the highest dose activity change, negative = cytotoxicity, actives largely listed as inhibitors; 0.16% of 390,000 active; AID 504648; further: on the % scale 0 is the no-effect control and ±100 the full control effect
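A549 ARE_Fluc cells in 5% FBS OPTI-MEM were exposed to compounds in concentration-response for 18-24 h at 37 deg C. Viability was read by CellTiter-Fluor fluorescence (Ex 405/Em 525) after 30 min, before the luciferase read.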
HepG2 tox: kills HepG2 cells in TGF-b inhibitor counter-screen. Potency, µM (series often up to 46.1 µM), for inactives: at the highest dose activity change, negative = cytotoxicity, most hits filed as cytotoxic. 0.76% of 410,000 active. AID 588856. HepG2 CAGA-GFP viability, ATP luminescence, 18 h
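CellTiter-Glo luminescence gave cytotoxicity after 18 hours at 37 degrees C. The cells were HepG2 CAGA-GFP in 1% FBS DMEM, stimulated with 500 pg/mL TGF-beta after compound addition. %Activity was normalised to no-cell wells (complete cell-killing) and DMSO (no toxicity), and curves were fitted and classified.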
Starred values were filed as active, the others as inactive; i = inactive; ? = inconclusive; nt = no result given; ! = a repeat was not active; [ ] = dose if it differs, or a comment. In the library only some 3.8% were active in any assay of this set; here they are far more common. The call rests on the fitted dose curve; in most records, active means well fitted curve in the direction sought with a large enough effect; inconclusive means small, poorly fitted or top-dose-only effect, or another doubt; inactive means no such curve, though single readings can be large; an effect the other way counts as inactive or inconclusive. Potency means the concentration at half of the fitted maximal effect.

SMILES | TGFb inhibitor | S2 tox | Nrf2 inh | ATXN2 expr inh | A549 viability | HepG2 tox
Cc1c(C(=O)N(Cc2cccc(F)c2)C2CCS(=O)(=O)C2)oc2cc(Br)ccc12 (centres undefined) | ? | nt | 13µM* | nt | -20% | -15%
CC(C)CC1C(=O)N(Cc2cn(CCC3OCCCO3)nn2)CCS(=O)(=O)N1Cc1ccc(-c2ccc(Cl)c(Cl)c2)cc1 (centres undefined) | ? | 32µM* | nt | ? | nt | -56%
COc1ccc(CCn2c(=S)[nH]c(=O)c3nccnc32)cc1OC | nt | nt | 18µM* | nt | ? | nt
Cc1cccc2[nH]c3c(N4CC=C(c5ccc(F)cc5)CC4)ncnc3c12 | ? | ? | 21µM* | ? | -10% | -52%
CN(C)c1ccc(/C=C/c2ccc3ccccc3[n+]2C)cc1 | 2.2µM* | 10µM* | 15µM* | ? | 23µM* | 7.1µM*!
O=c1c2c3c(sc2n(Cc2ccc(F)cc2Cl)c(=O)n1-c1ccc(Cl)cc1)CCC3 | 12% | i | 15% | 8% | 2% | 1%
COc1ccccc1CNC(=O)[C@H](C)N1C(=O)N2CCc3c([nH]c4ccccc34)[C@@]2(C)C1=O | ? | i | 23µM* | -25% | ? | -26%
C/C(=N\NC(=O)c1ccc(CN2CCc3ccccc3C2)cc1)c1ccccc1O | ? | i | ? | 16µM* | 10% | -1%
Cc1cc(C)c2c(c1)OC(=O)CC2c1ccc2c(c1)OCO2 (centres undefined) | -14% | i | 8% | 10% | 9% | 11%
O=[N+]([O-])c1ccc(-n2nnnc2-c2ccccc2)c([N+](=O)[O-])c1 | 10µM* | ? | -7% | ? | -14% | 16µM*
O=C(CCl)Nc1cccc2ncccc12 | 14% | nt | 16µM* | -37% | 23µM* | -27%
Nc1ccccc1/C=C/c1ccnc2ccccc12 | -26% | nt | nt | nt | nt | -29%
Cc1cc(C)c(C)c(S(=O)(=O)Nc2ccccc2N2CCOCC2)c1C | -23% | i | -29% | -12% | -6% | -10%
Cc1ccc(S(=O)(=O)N2CC(O)C[C@H]2C(=O)OCC(=O)N2CCN(c3ccc(F)cc3)CC2)cc1C (some centres undefined) | -28% | i | 16µM* | -19% | -11% | -13%
Cc1cc2nc(-c3ccco3)c(Cc3ccccc3C(F)(F)F)n2c(C)c1Br | nt | nt | nt | 0% | nt | nt
CCOc1ccc(CN2CCN(S(=O)(=O)c3ccc(NC(C)=O)cc3)CC2)cc1 | -27% | i | 21µM* | -13% | -5% | -15%
COc1ccc(-c2ccc(CN3C(C(C)C)C(=O)N(Cc4cn(Cc5ccco5)nn4)CCS3(=O)=O)cc2)cc1 (centres undefined) | ? | ? | nt | -5% | nt | -33%
COc1ccc(Cl)cc1C(=O)Nc1ccc2nc3n(c(=O)c2c1)CCCC3 | 0% | i | -29% | 14% | -11% | -3%
NC(=O)c1ccc(NC(=O)c2ccc(CN3CCOCC3)cc2)cc1 | -2% | i | 4% | 24% | 2% | -1%
CCCCCCN1C[C@@H](n2cc(C3CC3)nn2)[C@H](O)C[C@@H]1c1ccc(Cl)cc1 | ? | ? | nt | ? | nt | -107%
Cc1cc(Cl)ccc1NC(=O)CN1C(=O)C(=O)c2ccccc21 | -14% | i | -3% | -5% | -3% | -31%
CCc1nc(N2CCN(C(C)=O)CC2)c2c3c(sc2n1)CC(C(C)(C)C)CC3 (centres undefined) | 4% | ? | 18µM* | nt | -6% | -12%
CCc1nc(N2CCN(C(=O)CCl)CC2)c2c3c(sc2n1)CC(C)CC3 (centres undefined) | ? | nt | 1% | -21% | -5% | 18µM*
COc1nn(-c2ccccc2)c(=O)c(Cl)c1Cl | 14µM* | ? | -7% | ? | 3% | 14µM*
Nc1ncnc2c1ncn2[C@@H]1O[C@H](CO)[C@@H](O)[C@H]1O | -4% | i | -1% | 11% | -4% | 33%
SMILES | TGFb inhibitor | S2 tox | Nrf2 inh | ATXN2 expr inh | A549 viability | HepG2 tox
O=S(=O)(c1ccc(Cl)cc1)N1CCCC1c1nc(-c2ccc(Cl)cc2)no1 (centres undefined) | -9% | i | -24% | -17% | -3% | -13%
CC(C)CC(=O)NC(NC(=S)Nc1cccc2cccnc12)C(Cl)(Cl)Cl (centres undefined) | ? | i | 21µM* | 0% | -21% | -14%
Cc1cccc(OCc2ccc(-c3nc(C#N)c(NCc4cccnc4)o3)o2)c1 | ? | 22µM* | ? | 28µM* | 1% | -20%
CCOC(=O)C1CCN(C2=NC(=O)/C(=C/c3ccc(Cl)cc3)S2)CC1 | 0% | i | 10% | -4% | 0% | -5%
CC(C)C(=O)OCc1cccc(OC(=O)[C@@H]2N3C(=O)[C@@H](NC(=O)Cc4ccccc4)[C@H]3SC2(C)C)c1 | nt | ? | nt | 5% | nt | nt
CCCC[C@@H](CN[C@H](C)CNC)NCC1CCC(C(C)(C)C)CC1 (some centres undefined) | ? | 32µM* | -20% | 35µM* | -10% | 18µM*
N#Cc1nc(-c2ccc(COc3ccccc3)o2)oc1NCc1ccccc1 | ? | ? | -27% | -32% | -2% | -61%
COc1ccc(OC)c(-c2cc(C3CCN(c4cc(Cl)nc(N)n4)CC3)[nH]n2)c1 | ? | i | ? | ? | -17% | -30%
Cc1cc(Sc2nc(N)ncc2[N+](=O)[O-])ncn1 | 10µM* | i | 24% | -7%[11.3 µM] | -6% | -112%
COc1cc(/C=N/NC(=O)c2ccncc2)ccc1OC(=O)c1cccc(Br)c1 | -2% | i | 5% | -10% | 0% | -12%
Cc1ccc(S(=O)(=O)N2CCC(C(=O)OCC(=O)N3CC(C)CC(C)C3)CC2)cc1C (centres undefined) | 56% | i | 2% | 11% | -4% | 1%
C=CCc1cccc(/C=N/NC(=O)c2ccc3nc[nH]c3c2)c1O | -5% | i | ? | 10µM* | 1% | 4%
CCCCOc1ccc(C2=NC(c3ccncc3)=Nc3ccc(OCC)cc3N2)cc1 | -20% | i | 1% | -4% | 2% | -25%
COc1ccc(CNc2oc(/C=C/c3cc(OC)c(OC)c(OC)c3)nc2C#N)cc1 | ? | nt | -12% | nt | 10% | -37%
C=C[C@]1(C)C=C2CC[C@H]3[C@@](C)(CCC[C@@]3(C)C(=O)O)[C@@H]2CC1 | ? | i | -6% | 8% | 4% | -70%
CC1(C)CC(=O)c2c(C(F)(F)F)nn(-c3ccc(C(N)=O)c(NC4CCC(O)CC4)c3)c2C1 (centres undefined) | nt | nt | nt | 0.097µM* | nt | nt
CCOC(=O)Cc1csc(/N=C/c2c(O)n(-c3ccccc3C(F)(F)F)c(=O)c3ccccc23)n1 | -2% | nt | 13µM* | -15% | -20% | 1%
